# This is a sample that favours compounds with a hit; in the whole collection about 11% have one here.
# USP17 inh = inhibitors of human USP17 deubiquitinase; Ubiquitin carboxyl-terminal hydrolase 17-like protein 5 (Homo sapiens), A8MUK1; purified USP17, Ub-rhodamine cleavage fluorescence, 3 h; inhibition, % at 50 µM; 47,000 tested, 6.5% active
# USP28 inh = inhibitors of human USP28 deubiquitinase; inhibition, % at 25 µM; purified USP28, Ub-rhodamine cleavage fluorescence, 30 min; AID 1645857, 2021; 47,000 tested, 3% active; Ubiquitin carboxyl-terminal hydrolase 28 (Homo sapiens), Q96RU2
# USP30 block = inhibitors of human USP30 deubiquitinase. purified USP30, Ub-rhodamine cleavage fluorescence. inhibition, % at 25 µM. 47,000 tested, 5.3% active
# Target sequence (Q70CQ3 whole entry, looked up): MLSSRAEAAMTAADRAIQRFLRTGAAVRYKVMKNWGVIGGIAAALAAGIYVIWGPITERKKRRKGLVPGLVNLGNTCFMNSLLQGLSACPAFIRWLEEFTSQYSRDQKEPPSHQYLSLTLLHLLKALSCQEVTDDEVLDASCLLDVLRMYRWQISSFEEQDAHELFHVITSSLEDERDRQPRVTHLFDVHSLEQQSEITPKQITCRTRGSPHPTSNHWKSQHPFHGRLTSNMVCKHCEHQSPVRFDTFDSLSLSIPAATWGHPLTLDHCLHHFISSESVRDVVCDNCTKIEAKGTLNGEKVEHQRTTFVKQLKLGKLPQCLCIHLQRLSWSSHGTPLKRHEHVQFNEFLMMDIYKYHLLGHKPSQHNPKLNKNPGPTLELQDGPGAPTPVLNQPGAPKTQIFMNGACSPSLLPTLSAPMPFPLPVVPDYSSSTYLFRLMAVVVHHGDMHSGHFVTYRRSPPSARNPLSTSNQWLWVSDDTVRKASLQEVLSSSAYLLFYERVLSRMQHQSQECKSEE
# Numbers stand for hits; 0 = inactive; - = no result shown. Rule as the data show it: active = inhibition above about 30%; inactive = the rest.
SMILES,USP17 inh,USP28 inh,USP30 block
Cn1c(CCN2CCCCC2)nc2cc(NC(=O)COc3ccc(Cl)cc3)ccc21,0,0,0
Cc1ccc(NC(=O)CN2C(=O)c3ccccc3C2c2cn(C)c3ccccc23)cc1 (centres undefined),0,0,0
Cc1cccc(NC(=O)CC2C(=O)N(Cc3cccnc3)c3nc4ccccc4n32)c1 (centres undefined),0,0,0
Cc1ccc(-c2nc(SCC(=O)N3CCCC3)c3c(=O)n(C)c(=O)n(C)c3n2)cc1,0,0,39
C[C@H](NC(=O)[C@@H]1Cc2c([nH]c3ccccc23)C2c3ccccc3C(=O)N21)C(=O)NCc1ccc2c(c1)OCO2 (some centres undefined),34,0,0
COc1ccc(-c2noc(-c3ccc(OCC(=O)NCc4ccccc4OC)cc3)n2)cc1,0,0,0
O=c1cc(-c2ccc(O)c(O)c2)oc2cc(O[C@@H]3O[C@H](CO)[C@@H](O)[C@H](O)[C@H]3O)cc(O)c12,84,90,91
O=C(NCCN1CCOCC1)c1cc(-c2ccc(Br)cc2)nc2ccccc12,0,0,0
Cn1cnc2c(C(=O)NC3CCCCC3)nn(-c3ccccc3)c2c1=O,0,0,0
Cc1ccc(NC(=O)c2ccccc2NC(=O)COc2cc(C)cc(C)c2)cc1,0,0,0
CC12CN3CC(C)(CN(C1)C3c1ccc(O)cc1)C2O (centres undefined),0,0,0
COC(=O)CC1CC2=C(C(=O)c3c(O)cccc3C2=O)C(C)O1 (centres undefined),42,40,0
O=C(NC(Cc1ccccc1)C(=O)N1CCC2(CC1)NCCc1[nH]cnc12)c1ccc2c(c1)OCO2 (centres undefined),-,0,0
CNc1nc2c(c(=O)n1Cc1ccccc1)CN(C(=O)c1ccccc1OC)CC2,0,0,0
O=C(Nc1ccc(Cl)cn1)c1ccn(COc2ccccc2)n1,0,0,0
Cn1c(SCC(=O)c2ccc3c(c2)OCCCO3)nnc1-c1ccc2ccccc2c1,0,31,49
O=C(Nc1ccccc1)c1nc(-c2cn(-c3ccccc3)nn2)no1,0,0,41
COc1ccc(/C=C/C(=O)Nc2ccc3c(c2)OCCO3)cc1,0,-,-
COc1ccc(NC(=O)c2sc3nc(-c4cccc([N+](=O)[O-])c4)cn3c2C)cc1OC,44,0,0
Cc1cc(N2CC(C)OC2=O)nc(C2CCN(C(=O)C(C)(C)C)CC2)n1 (centres undefined),0,0,0
Cc1cccc(-n2nnc(-c3nc(-c4ccc(Cl)cc4)no3)c2N)c1,0,0,0
Nc1cnc(CC2CCCN(C(=O)CCc3ccc(F)cc3)CC2)cn1 (centres undefined),0,0,0
COc1cccc(CNC(=O)CC(c2cccc(F)c2)n2cccc2)c1 (centres undefined),0,0,0
O=C(NCc1ccc(N2CCOCC2)cc1)c1cc(F)cc2c1OCOC2,0,0,0
COc1ccccc1CNC(=O)C(=O)c1cn(CC(=O)N2CCCCC2)c2ccccc12,0,0,0
SMILES,USP17 inh,USP28 inh,USP30 block
Cc1ccc(S(=O)(=O)c2cnc3ccccc3c2N2CCOCC2)cc1,0,0,0
O=C(CCCn1c(=O)[nH]c2ccc(Br)cc2c1=O)N1CCc2ccccc2C1,0,0,31
CC1(C2CCN(C(=O)c3ccc(N)nc3)CC2)CCCCN(CCc2ccccc2)C1=O (centres undefined),0,0,0
O=C(c1ccccc1)N1CCCC1c1cccc(Cc2ccccc2)n1 (centres undefined),0,0,0
Cc1ccc(C2CC(=O)C3=C(C2)Nc2ccccc2N(C(=O)c2ccccc2)C3c2ccccc2)cc1 (centres undefined),0,0,43
Cc1ccc(C(=O)N[C@@H](C)c2nnc3ccccn23)cc1,0,0,0
CC(=O)Nc1ccc(S(=O)(=O)N(Cc2cc3ccc(C)cc3[nH]c2=O)CC2CCCO2)cc1 (centres undefined),0,0,0
CC(C)(C)c1ccc(/C=C/C(=O)Nc2ccc3c(c2)OCCO3)cc1,0,34,0
COc1ccc([C@H]2C[C@@H]3NC(=O)CCC[C@H]3N2C(=O)Cc2cc(C)ccc2OC)cc1,0,0,0
COc1ccccc1CNC(=O)Cn1cc(S(=O)(=O)N2CCC(C)CC2)c2ccccc2c1=O,0,0,0
CCC(=O)Nc1cccnc1-c1ccc(C(=O)Nc2ccc(C)cc2)cc1,-,0,0
COc1ccc(C(=O)Nc2ccc(-c3nc4ncccc4o3)cc2)cc1Br,32,0,0
CCN(CC)C(=O)Cn1cc(C(=O)C(=O)NCc2ccccc2Cl)c2ccccc21,0,0,45
CC(O)(CS(=O)(=O)Cc1ccccc1)C(=O)Nc1cccc(C(F)(F)F)c1 (centres undefined),0,0,0
C[C@H](NC(=O)c1cccs1)c1nnc2ccccn12,0,0,30
COc1cccc(-c2ccc3nc(N4CCC(C(N)=O)CC4)sc3n2)c1,49,0,0
CC(C)=CCC[C@](C)(O)[C@H]1CC[C@]2(C)[C@@H]1CC[C@@H]1[C@@]3(C)CC[C@H](O)C(C)(C)[C@@H]3CC[C@]12C,0,0,0
CC1CCN(c2ccc3nnc(CCC(=O)NCc4ccc(CN5CCOCC5)o4)n3n2)CC1,0,31,0
CC(=O)N1CCn2c(c(C(=O)Nc3cccc(F)c3)c3cccnc32)C1,0,0,0
Cc1cc2c(cc1S(=O)(=O)N1CCCC(C)C1)OCC(=O)N2 (centres undefined),41,-,-
Cc1cccc(NC(=O)C2CCc3nc(N4CCOCC4)ncc3C2)c1 (centres undefined),0,0,0
CCc1ccc(-n2ccc(=O)c(-c3nc(-c4ccncc4)no3)n2)cc1,39,-,-
COc1ccc(CCNC(=O)c2cn(-c3ccc(F)cc3)nn2)cc1OC,34,0,62
N#Cc1ccc(Cn2c(CN3CCOCC3)nc3ccccc3c2=O)cc1,0,0,0
Cc1cccc(C(=O)NCc2noc(-c3ccccc3)n2)c1,0,0,0
SMILES,USP17 inh,USP28 inh,USP30 block
Cc1nc2cc(N3CC(C(=O)NCc4ccccc4)CC3=O)ccc2o1 (centres undefined),0,0,0
COc1ccc(-c2nc(-c3nnn(Cc4cccc(F)c4)c3C)no2)cc1OC,0,0,0
COc1ccc(Cn2cccc(-c3nc(C4CC4)no3)c2=O)cc1F,0,31,0
COc1ccc(S(=O)(=O)NCCc2nnc3ccc(SCC(=O)c4ccc(Cl)cc4)nn23)cc1,0,-,-
CC12CN3CC(C)(CN(C1)C31C(=O)Nc3ccccc31)C2=O (centres undefined),0,0,0
Cc1cccc(OCC(=O)Nc2ccc3nc(C)sc3c2)c1,0,0,0
O=C(Nc1ccc(F)cc1)Nc1cnn(-c2ncncc2N2CCOCC2)c1,0,0,0
Cc1cccc(OCC(=O)Nc2onc3c2CCCC3)c1,0,0,0
O=S(=O)(Nc1ccccc1Cl)c1ccc(N2CCCCS2(=O)=O)cc1,0,0,0
CNc1nc2c(c(=O)n1Cc1ccccc1)CCN(C(=O)Nc1ccccc1)C2,0,0,0
N#C/C(=C\c1sc(N2CCOCC2)nc1-c1ccccc1)c1nnc2n1CCCCC2,0,0,0
Cc1ccccc1CS(=O)(=O)c1cn(CC(=O)N2CCCCC2)c2ccccc12,0,0,0
COc1ccc(NC(=O)CC2C(=O)NCCN2C(=O)c2ccc(F)cc2F)cc1 (centres undefined),0,0,0
O=S(=O)(Nc1ccccc1Oc1ccccc1)c1ccccc1C(F)(F)F,0,0,31
COc1ccc2nc(NC(=O)c3cc4ccc5cccnc5c4[nH]3)sc2c1,0,0,0
